Laboratory results reported in PubChem BioAssay (NCATS).
Records with an inconclusive call do not appear. The source made the active and inactive calls. Calls follow the shape of the dose curve; as a rule, active = well fitted curve in the direction sought with a large enough effect; inconclusive = small, poorly fitted or top-dose-only effect, or another doubt; inactive = no such curve, though single readings can be large; an effect the other way counts as inactive or inconclusive.

How the values were obtained:
CRL-7250 = normal cell line; experiment: Cytotoxic Profiling of Annotated Libraries Using Quantitative High-Throughput Screening (AID 1296008); conditions: Five cell lines viability, CellTiter-Glo ATP luminescence, 48-72 h; max response: hits give low values; also: nearly all actives have a fitted effect of over 60% in size; as to max response: % is scaled to controls: 0 for no effect and ±100 for the full control effect
In short: (§1)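 Cytotoxicity was measured as CellTiter-Glo ATP luminescence, read after 10 min at room temperature. Compound treatment of the cells lasted 48 or 72 hr at 37 degrees Celsius in a qHTS format.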

HEK293 = experiment: as above; conditions: Five cell lines viability, CellTiter-Glo ATP luminescence, 48-72 h; max response: hits give low values
In short: as §1

HaCat [1] = experiment: as above; conditions: Five cell lines viability, CellTiter-Glo ATP luminescence, 48-72 h; max response: hits give low values
In short: as §1

KB-3-1 = experiment: as above; conditions: Five cell lines viability, CellTiter-Glo ATP luminescence, 48-72 h; max response: hits give low values
In short: as §1

NIH3T3 = experiment: as above; conditions: Five cell lines viability, CellTiter-Glo ATP luminescence, 48-72 h; max response: hits give low values
In short: as §1

HACAT [2] = experiment: qHTS assay to identify novel small-molecules to repurpose for Merkel cell carcinoma treatment (AID 1296009); conditions: MCC and control cell lines, CellTiter-Glo viability, 72 h; at 44.8 µM (top of the series) unless noted; also: nearly all actives have a fitted effect of over 60% in size
In short: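 72 hr, 37 degree celsius; NPC 8-pt / MIPE 11-pt dose response; compound pinned in DMSO; CellTiter-Glo, 10 min RT, luminescence; normalized to no-cell and DMSO controls.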

C33A = experiment: Primary qHTS to identify gynecologic anti-cancer compounds using libraries of approved drugs and bioactive compounds (AID 1345084); conditions: Gynecologic cancer cell panel viability, ATPlite luminescence, 48 h; series mostly up to 57.5 µM; also: % is scaled to controls: 0 for no effect and ±100 for the full control effect; nearly all actives have a fitted effect of over 55% in size
In short: (§2)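 Cell viability after 48 h drug treatment, ATPlite luminescence readout; five doses.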

CAOV3 = experiment: as above; conditions: Gynecologic cancer cell panel viability, ATPlite luminescence, 48 h; series mostly up to 57.5 µM
In short: as §2

CASKI = experiment: as above; conditions: Gynecologic cancer cell panel viability, ATPlite luminescence, 48 h; series mostly up to 57.5 µM
In short: as §2

Es-2 = experiment: as above; conditions: Gynecologic cancer cell panel viability, ATPlite luminescence, 48 h; series mostly up to 57.5 µM
In short: as §2

HeLa = experiment: as above; conditions: Gynecologic cancer cell panel viability, ATPlite luminescence, 48 h; series mostly up to 57.5 µM
In short: as §2

Hek293T = experiment: as above; conditions: Gynecologic cancer cell panel viability, ATPlite luminescence, 48 h, control line for the selectivity index; series mostly up to 57.5 µM
In short: as §2

JEG-3 = experiment: as above; conditions: Gynecologic cancer cell panel viability, ATPlite luminescence, 48 h; series mostly up to 57.5 µM
In short: as §2

O=C(Cn1c2ccccc2c2nc3n(c(=O)c21)CCS3)N1CCCC1
inactive: outcome (CRL-7250) | max response (HEK293) -15.3% | outcome (HaCat [1]) | outcome (KB-3-1) | max response (NIH3T3) 1.74% | outcome (HACAT [2]) | Potency (C33A) | Potency (CAOV3) | outcome (CASKI) | Potency (Es-2) | Potency (HeLa) | Potency (Hek293T) | Potency (JEG-3)

CC1(C)C(=O)N2c3ccccc3C(O)(CC(C(=O)O)n3cnc4ccccc4c3=O)C2N1O (stereo unspecified)
inactive: max response (CRL-7250) 0.472% | max response (HEK293) -0.978% | outcome (HaCat [1]) | max response (KB-3-1) 4.14% | max response (NIH3T3) 1.17% | outcome (HACAT [2]) inactive [at 17.4 µM] | Potency (C33A) | Potency (CAOV3) | outcome (CASKI) | Potency (Es-2) | Potency (HeLa) | Potency (Hek293T) | Potency (JEG-3)

CC(O)C/C=C/C=C/C(=O)OC1C=C2COC(=O)C2(O)C2(C)CCCC(C)(C)C12 (stereo unspecified)
inactive: outcome (CRL-7250) | max response (HEK293) -13.6% | outcome (HaCat [1]) | max response (KB-3-1) 5.12% | max response (NIH3T3) -2.82% | outcome (HACAT [2]) | Potency (C33A) | Potency (CAOV3) | outcome (CASKI) | Potency (Es-2) | Potency (HeLa) | Potency (Hek293T) | Potency (JEG-3)

COc1ccc(C(=O)OC2C3C=COC(OC4OC(CO)C(O)C(O)C4O)C3C3(CO)OC23)cc1OC (stereo unspecified)
inactive: max response (CRL-7250) -2.32% | max response (HEK293) 1.41% | outcome (HaCat [1]) | max response (KB-3-1) 3.28% | max response (NIH3T3) -4.72% | outcome (HACAT [2]) inactive [at 17.4 µM] | Potency (C33A) | Potency (CAOV3) | outcome (CASKI) | Potency (Es-2) | Potency (HeLa) | Potency (Hek293T) | Potency (JEG-3)

C[C@]1(O)CC[C@@H]2C(C(=O)O)=CO[C@@H](O[C@@H]3O[C@H](CO)[C@@H](O)[C@H](O)[C@H]3O)[C@@H]21
inactive: max response (CRL-7250) -9.18% | max response (HEK293) -5.73% | outcome (HaCat [1]) | max response (KB-3-1) 0.108% | max response (NIH3T3) 1.11% | outcome (HACAT [2]) | Potency (C33A) | Potency (CAOV3) | outcome (CASKI) | Potency (Es-2) | Potency (HeLa) | Potency (Hek293T) | Potency (JEG-3)

C=C1CC2C3(C)C(O)CC(=O)C(C)(C)C3C(O)C(OC(C)=O)C2(C)C2C(=O)OC(C)(C(=O)OC)C(=O)C12C (stereo unspecified)
inactive: outcome (CRL-7250) | max response (HEK293) -2.76% | outcome (HaCat [1]) | outcome (KB-3-1) | max response (NIH3T3) -16.8% | outcome (HACAT [2]) inactive [at 17.4 µM] | Potency (C33A) | Potency (CAOV3) | outcome (CASKI) | Potency (Es-2) | Potency (HeLa) | Potency (Hek293T) | Potency (JEG-3)

CC(=O)/C=C/C1(O)C(C)CC(O[C@@H]2O[C@H](CO)[C@@H](O)[C@H](O)[C@H]2O)CC1(C)C (stereo partly specified)
inactive: outcome (CRL-7250) | max response (HEK293) 1.81% | outcome (HaCat [1]) | outcome (KB-3-1) | max response (NIH3T3) -2.62% | outcome (HACAT [2]) inactive [at 17.4 µM] | Potency (C33A) | Potency (CAOV3) | outcome (CASKI) | Potency (Es-2) | Potency (HeLa) | Potency (Hek293T) | Potency (JEG-3)

COC(=O)[C@]1(Cc2ccc(O)c(CC=C(C)C)c2)OC(=O)C(O)=C1c1ccc(O)cc1
inactive: max response (CRL-7250) 1.22% | max response (HEK293) 3.25% | outcome (HaCat [1]) | outcome (KB-3-1) | max response (NIH3T3) 0.954% | outcome (HACAT [2]) inactive [at 17.4 µM] | Potency (C33A) | Potency (CAOV3) | outcome (CASKI) | Potency (Es-2) | Potency (HeLa) | Potency (Hek293T) | Potency (JEG-3)

CC1CCC2C(C)(C)C(O)C(O)CC2(C)C12Cc1c(O)cc(CO)c(C=O)c1O2 (stereo unspecified)
inactive: max response (CRL-7250) 1.89% | max response (HEK293) -2.44% | outcome (HaCat [1]) | max response (KB-3-1) 2.63% | max response (NIH3T3) 0.788% | outcome (HACAT [2]) inactive [at 17.4 µM] | Potency (C33A) | Potency (CAOV3) | outcome (CASKI) | Potency (Es-2) | Potency (HeLa) | Potency (Hek293T) | Potency (JEG-3)

CC/C=C/C=C/C1(C)OC(CC(CO)OC)=CC1=O (stereo unspecified)
inactive: max response (CRL-7250) -6.3% | max response (HEK293) -18.9% | outcome (HaCat [1]) | outcome (KB-3-1) | max response (NIH3T3) 1.62% | outcome (HACAT [2]) | Potency (C33A) | Potency (CAOV3) | outcome (CASKI) | Potency (Es-2) | Potency (HeLa) | Potency (Hek293T) | Potency (JEG-3)

O=C(/C=C/c1ccccc1)OC[C@H]1O[C@@H](OC(=O)c2cc(O)c(O)c(O)c2)[C@H](O)[C@@H](O)[C@@H]1O
inactive: outcome (CRL-7250) | max response (HEK293) 4.27% | outcome (HaCat [1]) | max response (KB-3-1) 6.66% | max response (NIH3T3) 3.75% | outcome (HACAT [2]) inactive [at 17.4 µM] | Potency (C33A) | Potency (CAOV3) | outcome (CASKI) | Potency (Es-2) | Potency (HeLa) | Potency (Hek293T) | Potency (JEG-3)

C/C=C1/[C@H](O[C@@H]2O[C@H](CO)[C@@H](O)[C@H](O)[C@H]2O)OC=C(C(=O)OC)[C@H]1CC(=O)OCCc1ccc(OC(=O)C[C@@H]2C(C(=O)OC)=CO[C@@H](O[C@@H]3O[C@H](CO)[C@@H](O)[C@H](O)[C@H]3O)/C2=C/C)cc1
inactive: max response (CRL-7250) -8.75% | max response (HEK293) -1.34% | outcome (HaCat [1]) | outcome (KB-3-1) | max response (NIH3T3) 2.32% | outcome (HACAT [2]) inactive [at 9.27 µM] | activity change, negative = cytotoxicity (C33A) 3.14% [at 11.6 µM] | activity change, negative = cytotoxicity (CAOV3) 14% [at 11.6 µM] | activity change, negative = cytotoxicity (CASKI) 4.82% [at 11.6 µM] | activity change, negative = cytotoxicity (Es-2) 6.86% [at 11.6 µM] | activity change, negative = cytotoxicity (HeLa) 18.2% [at 11.6 µM] | activity change, negative = cytotoxicity (Hek293T) 5.22% [at 11.6 µM] | activity change, negative = cytotoxicity (JEG-3) 15.1% [at 11.6 µM]
